Measurements published in PubChem BioAssay AID1779 (Sanford-Burnham Center for Chemical Genomics, 2009).
Among all 290,000 compounds or so, about 160 (0.055%) were called active. This is one part of a sample in which actives are shown more often than they occur. Rule as the data show it: active = inhibition above about 50%; inactive = the rest.

Biological target: Tyrosine-protein phosphatase non-receptor type 22 (Homo sapiens) (UniProt Q9Y2R2)
Assay: PTPN22 lymphoid phosphatase activity blockers – biochemical, fluorescence intensity, uHTS (AID 1779);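 also: plate controls were vehicle with enzyme for no effect and no enzyme for full effect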
Details: recombinant LYP phosphatase, at 11.5 µM, hits give high values

Sequence of Tyrosine-protein phosphatase non-receptor type 22 (Homo sapiens) (Q9Y2R2 whole entry, looked up): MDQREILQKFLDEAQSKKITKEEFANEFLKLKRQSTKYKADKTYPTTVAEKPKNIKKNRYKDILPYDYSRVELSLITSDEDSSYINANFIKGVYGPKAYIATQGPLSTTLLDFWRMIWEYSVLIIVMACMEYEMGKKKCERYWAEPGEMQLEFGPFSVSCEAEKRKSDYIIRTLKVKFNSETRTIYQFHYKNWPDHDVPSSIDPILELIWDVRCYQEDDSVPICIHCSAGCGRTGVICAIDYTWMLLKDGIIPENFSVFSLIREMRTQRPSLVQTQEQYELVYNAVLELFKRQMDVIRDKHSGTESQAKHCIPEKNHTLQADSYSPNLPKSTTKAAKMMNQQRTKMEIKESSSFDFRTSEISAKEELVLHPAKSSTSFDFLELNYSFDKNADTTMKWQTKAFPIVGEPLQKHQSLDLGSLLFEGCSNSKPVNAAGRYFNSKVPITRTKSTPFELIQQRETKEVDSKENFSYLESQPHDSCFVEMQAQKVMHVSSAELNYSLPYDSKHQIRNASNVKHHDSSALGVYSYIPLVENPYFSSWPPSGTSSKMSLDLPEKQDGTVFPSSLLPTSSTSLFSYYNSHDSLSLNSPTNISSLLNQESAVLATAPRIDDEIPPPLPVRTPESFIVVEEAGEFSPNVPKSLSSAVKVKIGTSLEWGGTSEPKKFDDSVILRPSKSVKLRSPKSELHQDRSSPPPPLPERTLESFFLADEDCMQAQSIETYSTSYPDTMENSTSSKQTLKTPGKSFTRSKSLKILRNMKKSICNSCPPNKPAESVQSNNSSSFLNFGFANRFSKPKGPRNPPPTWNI

Row | Structure (SMILES) | inhibition
1 | CC(C)(C)S(=O)(=O)c1cnc(N2CCCCC2)nc1N | -1.3% (inactive)
2 | CCc1cc(-c2n[nH]c(=S)n2CC(C)C)cs1 | 5.1% (inactive)
3 | COC(=O)C(C)n1cnc2c(nnn2-c2ccc(C)cc2)c1=O (stereo unspecified) | -13% (inactive)
4 | NC(=O)C(c1cccc(Cl)c1)c1ncc(C(F)(F)F)cc1Cl (stereo unspecified) | -10.5% (inactive)
5 | Cc1ccc(CNC(=O)CN2CCN(c3ccc(F)cc3)CC2)cc1 | 1.2% (inactive)
6 | CCC(C)(C(=O)NC1CCCC1)N(C(=O)c1cnccn1)c1c(C)n(C)n(-c2ccccc2)c1=O (stereo unspecified) | 1.7% (inactive)
7 | Cc1ccc(C(C(=O)NC2CCCC2)N2CCc3ccccc32)cc1 (stereo unspecified) | 0.4% (inactive)
8 | Cc1cccc(OCC(=O)Nc2nnn(C)n2)c1C | -6.4% (inactive)
9 | CCOC(=O)c1c(NC(=O)COc2ncnc3ccccc23)sc(C)c1C | 3.4% (inactive)
10 | CCCNC(=O)c1cccc(Cn2nc(C)c(Br)c2C)c1 | -5.3% (inactive)
11 | COc1cccc(OC)c1C(=O)Nc1cccc(-c2ccc3nncn3n2)c1 | -6.9% (inactive)
12 | O=C(Cc1ccc([N+](=O)[O-])cc1)N1CCN(c2ccc([N+](=O)[O-])cc2)CC1 | -5.9% (inactive)
13 | COc1ccccc1CNC(=O)CCC(=O)N1CCOc2ccc(C)cc21 | -4.7% (inactive)
14 | C[C@]12C=CC(=O)C=C1CC[C@@H]1[C@@H]2C(=O)C[C@@]2(C)[C@H]1CC[C@]2(O)C(=O)CO | -5.9% (inactive)
15 | CCOc1ccccc1NC(=O)CSc1nnc(Cc2cccn2C)n1-c1ccc(F)cc1 | 64.9% (active)
16 | CC(=O)N(CC(=O)O)c1ccccc1 | -0.7% (inactive)
17 | O=[N+]([O-])c1cc(Br)cc(/C=N/n2cnnc2)c1O | 76.8% (active)
18 | COc1cc(=O)n(C)c2cc(N(C)C)ccc12 | -9.9% (inactive)
19 | Cc1cc(N2C(=O)C(O)=C(C(=O)c3cc4ccccc4o3)C2c2ccc(Br)cc2)no1 (stereo unspecified) | 2.4% (inactive)
20 | COc1ccc(S(=O)(=O)Nc2nccs2)cc1OC | -10.2% (inactive)
21 | CCC(C)NCCOCCOc1ccc(Cl)c2ccccc12 (stereo unspecified) | 1.1% (inactive)
22 | COc1ccc(C(CC(=O)N2CCCCC2)c2c(OC)cc(OC)c3ccc(=O)oc23)cc1 (stereo unspecified) | -2.3% (inactive)
23 | COc1cc2c(cc1OC)-c1nnc(-c3ccco3)n1C1(CCCC1)C2 | -4.3% (inactive)
24 | Cc1ccc(S(=O)(=O)c2nc(-c3ccccc3)oc2NCCCN2CCOCC2)cc1 | 3.6% (inactive)

Row | Structure (SMILES) | inhibition
25 | COc1ccc(C2SCC(=O)N2CCCN(C)C)cc1 (stereo unspecified) | 50.7% (active)
26 | COc1cc2c(cc1OC)C(C(=O)N1CCCCC1)C(c1ccccc1F)N(C)C2=O (stereo unspecified) | 64.6% (active)
27 | Cc1ccccc1Cc1c(C)nc2ncnn2c1C | -9% (inactive)
28 | CC(C)CCNC(=O)c1ccc2c(SCC(=O)O)c3c(nc2c1)CCC3 | -1.8% (inactive)
29 | COc1cccc2c1NC(C(=O)O)C1CC=CC21 (stereo unspecified) | 1.7% (inactive)
30 | COc1cccc(CNC(=O)c2csc3c2CCCC3)c1 | -8.1% (inactive)
31 | CCn1cc(Br)c(C(=O)NC(=S)Nc2ccc(C(=O)OC)cc2)n1 | 65.2% (active)
32 | CCOC(=O)NC(=O)C(=CNc1cccc(C)c1)C(=O)NC(=O)OCC | -4.7% (inactive)
33 | CCOc1cc(/C=N\NC(=O)c2ccc(NC(=O)C(C)(C)C)cc2)ccc1OC(=O)c1ccc(C)cc1 | -4% (inactive)
34 | CC1(C)c2ccccc2N2CC(=O)N[C@@]21/C=C/C=C/c1ccccc1 | 8.6% (inactive)
35 | Cn1nc(C(C)(C)C)cc1NC(=O)Nc1ccc(Cl)cc1 | 0% (inactive)
36 | COc1cc(/C=N/NC(=O)c2ccc(O)cc2)ccc1OCC(=O)Nc1cccc([N+](=O)[O-])c1 | -5.1% (inactive)
37 | CC(=O)N1c2c(cc(Br)cc2S(=O)(=O)N2CCOCC2)CC1C (stereo unspecified) | 51.5% (active)
38 | Cc1cc2c(N=O)c(NO)ccc2[nH]1 | -4.6% (inactive)
39 | O=C(NCc1ccc(F)cc1)c1c2c(nc3ccccc13)CCC2 | 3.5% (inactive)
40 | Cc1ccc([C@@H]2[C@@H]3C(=O)N(C)C(=O)[C@@H]3[C@]3(C)C(=O)N(CCO)CC(=O)N23)o1 | -10.2% (inactive)
41 | Cc1cc(C)cc(Cn2ncc(Cl)c(Cl)c2=O)c1 | -5.9% (inactive)
42 | CCCNC(=O)c1ccccc1N1CCN(CCCCN2C(=O)C3CCCCN3C2=O)CC1 (stereo unspecified) | -16.7% (inactive)
43 | c1ccc2c(c1)NC1(CCCC1)n1c-2nc2ccccc21 | -16.8% (inactive)
44 | CCOC(=O)c1ccc(N2C(=O)C3C(/C=C/c4ccccc4)OC4(C(=O)c5ccccc5C4=O)C3C2=O)cc1 (stereo unspecified) | 7.3% (inactive)
45 | O=C(COc1ccc(S(=O)(=O)N2CCOCC2)cc1Cl)NCC1CCCO1 (stereo unspecified) | -12% (inactive)
46 | CCCc1cc(C(=O)NC2CCCN(Cc3ccccc3F)C2)no1 (stereo unspecified) | -1.5% (inactive)
47 | Cc1occc1C(=O)NNS(=O)(=O)c1ccc(Cl)cc1 | 71.2% (active)
48 | Cc1cccc(-n2ccc(=O)c(C(=O)Nc3ccc(S(=O)(=O)Nc4onc(C)c4C)cc3)n2)c1 | -7.6% (inactive)

Row | Structure (SMILES) | inhibition
49 | COc1c(C)cc(C(=O)C2CCCN(C(=O)c3csc(C)n3)C2)cc1C (stereo unspecified) | -11.3% (inactive)
50 | Cc1noc(C)c1COC(=O)c1ccc(S(=O)(=O)N2CCCCC2)cc1 | -3.8% (inactive)
51 | COC(=O)C1CCN(c2ccc([N+](=O)[O-])cc2)CC1 | -2.8% (inactive)
52 | CCOC(=O)CC1(NC(=O)c2cc(COc3cncc(Cl)c3)on2)CCCCC1 | 54.6% (active)
53 | COc1ccc(COC(=O)Nc2cn(C)nc2C(F)(F)F)cc1 | 1.1% (inactive)
54 | Cc1nnc(SCc2cccs2)[nH]c1=O | -5.9% (inactive)
55 | O=C(O)C1CCC(N2C(=O)c3cccc([N+](=O)[O-])c3C2=O)CC1 (stereo unspecified) | -7.1% (inactive)
56 | Cc1cccc(OCC(O)CN2CCOCC2)c1 (stereo unspecified) | -8.2% (inactive)
57 | Cc1nn(Cc2ccc(Cl)cc2)c(C)c1NC(=O)CSc1n[nH]c(C)c1[N+](=O)[O-] | -3.2% (inactive)
58 | CC(=O)c1ccc(N2C(=O)[C@@H]3C(CCC(N)=O)NC4(C(=O)Nc5c4ccc(Cl)c5C)[C@@H]3C2=O)cc1 (stereo partly specified) | -3.9% (inactive)
59 | COc1ccc(NC(=O)CN2C(=O)/C(=C3\SC(=S)N(CCC(=O)O)C3=O)c3ccccc32)cc1 | 69.2% (active)
60 | CC1Cc2ccccc2N1CC(=O)Nc1ccc(S(N)(=O)=O)cc1 (stereo unspecified) | -7.9% (inactive)
61 | CCOC(=O)C1CCN(S(=O)(=O)c2cc(Cl)c(C)cc2OC)CC1 | 0% (inactive)
62 | Cc1ccc(N=Nc2c(O)n(CN3CCOCC3)c3ccccc23)cc1 | 72% (active)
63 | COc1ccc(OC(C)C(=O)N2CC(C)OC(C)C2)cc1 (stereo unspecified) | 63.6% (active)
64 | O=C(N=C1c2ccccc2CN1c1cccc(Cl)c1)c1cccnc1 | -6.2% (inactive)
65 | Cc1ccc2[nH]c(=O)cc(C(=O)OCC(=O)c3ccc(F)cc3)c2c1 | 1.2% (inactive)
66 | COC(=O)N/N=C(\C)c1ccccc1OC(F)F | -1.7% (inactive)
67 | Cc1cc(Cl)ccc1OCC(=O)OCC(=O)Nc1ccc(F)c([N+](=O)[O-])c1 | 62% (active)
68 | COC(=O)CNC(=O)c1ccc(C)s1 | -7.8% (inactive)
69 | CCNS(=O)(=O)c1cc(S(C)(=O)=O)ccc1Cl | 85.1% (active)
70 | O=C(COc1ccccc1F)Nc1cc(S(=O)(=O)N2CCOCC2)ccc1N1CCOCC1 | -1.3% (inactive)
71 | COc1ccc(C2C(C#N)=C(N)Oc3cc(C)n(CCN4CCOCC4)c(=O)c32)cc1OC (stereo unspecified) | -4.7% (inactive)
72 | COc1cc(N(C)C)c([N+](=O)[O-])cc1C(=O)NC(C)CNc1ccc([N+](=O)[O-])cc1Cl (stereo unspecified) | -7.4% (inactive)

Row | Structure (SMILES) | inhibition
73 | CCOc1c(O)ccc(C2NC(=O)N(C)C(C)=C2C(=O)OC)c1[N+](=O)[O-] (stereo unspecified) | 4% (inactive)
74 | N#CC(C(=O)NC1CCCCC1)=C1CCCCCC1 | 2.1% (inactive)
75 | O=C(Nc1nccs1)c1ccc(S(=O)(=O)NCc2cccs2)cc1 | 84.4% (active)
76 | O=C(O)CCCNc1cc(N2CCN(C(=O)c3ccco3)CC2)c2noc3c2c1C(=O)c1ccccc1-3 | 2.4% (inactive)
77 | COC(=O)CCCC1=CC2=C(c3ccccc3)C(=O)C(C)(OC(=O)C3CCCC3)C(=O)C2=CN1CC1CC1 (stereo unspecified) | -6.7% (inactive)
78 | Cc1c([N+](=O)[O-])cc(C(=O)NCc2ccc(F)cc2)cc1[N+](=O)[O-] | -4.5% (inactive)
79 | COc1ccc(CNC(=O)Cc2ccc(NC(=O)C3=C(C)OCCS3)cc2)cc1 | -1.9% (inactive)
80 | N=c1c(S(=O)(=O)c2ccc(Br)cc2)cc2c(=O)n3ccccc3nc2n1Cc1ccccc1 | -5.4% (inactive)
81 | COc1ccc(C2C(C(=O)N3CCCC3)c3cc(OC)c(OC)cc3C(=O)N2C)cc1OC (stereo unspecified) | -1.1% (inactive)
82 | Cc1ccc2c(C)c(C(=O)NCC(C)(C)N3CCOCC3)oc2c1C | -8.2% (inactive)
83 | COc1ccc(NC(=O)CN2C(=O)/C(=C3\SC(=S)N(C4CCS(=O)(=O)C4)C3=O)c3ccccc32)cc1 (stereo unspecified) | -5.2% (inactive)
84 | CC1(NC(=O)CC[N+](C)(C)CCO)CS(=O)(=O)CC1S(=O)(=O)[O-] (stereo unspecified) | 0.6% (inactive)
85 | COc1cc(/C=N\NC(=O)c2ccc(-c3ccccc3)cc2)ccc1OCC(N)=O | 3.2% (inactive)
86 | COc1ccc(Cc2nnc(NC(=O)c3ccccc3Cl)s2)cc1OC | -9.8% (inactive)
87 | S=C(NCc1ccc(Cl)cc1Cl)NC1CCCCC1 | 68.1% (active)
88 | COc1ccc(NC(=O)CC#N)cc1OC | 0.1% (inactive)
89 | CS(=O)(=O)N1CCc2cc(C(=O)NC3CC3)ccc21 | -10.8% (inactive)
90 | CCN(CC)CCN(Cc1cc2cc3c(cc2[nH]c1=O)OCCO3)C(=S)NCCCOC | -16.1% (inactive)
91 | CCN(CC)S(=O)(=O)c1ccc(N2CCOCC2)c(NC(=O)Cc2cccc3ccccc23)c1 | -0.8% (inactive)
92 | O=C1OC(c2ccc(Br)cc2)=N/C1=C\c1ccco1 | 63.7% (active)
93 | N/C(=N\N=C\c1ccco1)SC1CC(=O)N(c2ccc(C(=O)O)cc2)C1=O (stereo unspecified) | 1.7% (inactive)
94 | Cc1cc(NC(=O)Nc2ccc(Cl)cc2)no1 | -8.1% (inactive)
95 | O=C(CNC(=O)c1ccc(Cl)cc1)NCC(F)(F)F | 68.8% (active)
96 | C=CCOc1ccc2cccc(/C=N/NC(=O)c3cc4cc([N+](=O)[O-])ccc4s3)c2c1 | -4.5% (inactive)
